SMN2 splice enh – qHTS Assay for Enhancers of SMN2 Splice Variant Expression. Potency, µM (series often up to 46.1 µM), for inactives: at the top dose activity change, positive = activation, hits mostly activators. actives 2.8% (n = 210,000). AID 1458, 2008. HEK293 SMN2-luciferase splicing reporter, luminescence, 30-36 h; further: % of control where 0% means no effect; nearly all actives have a fitted effect of over 55% in size
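qHTS luciferase splicing reporter: luminescence rises when SMN2 exon 7 is included in transfected HEK293 cells. Compound exposure lasted 30-36 h at 37C, with 4.5 mM final sodium butyrate as control, followed by a ONE-Glo read.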
NPC1 prom act – qHTS Assay for NPC1 Promoter Activators. actives 2.4% (n = 320,000). Potency, µM (highest dose often 9.22 µM), inactives show at the highest dose activation, most hits filed as activators. Huh7 NPC1 promoter luciferase reporter, 24 h. AID 485313, 2010; further: % of control where 0% means no effect; nearly all actives have a fitted effect of over 60% in size
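Luminescence read-out of NPC1 promoter-driven luciferase in stably transfected Huh7 cells; compounds delivered in DMSO and left 24 h at 37C, 5% CO2, qHTS titration format.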
KinaseGlo FLuc – Counterscreen for Luciferase (Kinase-Glo TM) Inhibition. Kinase-Glo luciferase, ATP luminescence, 8 min. Potency, µM (highest dose often 38.3 µM), without a hit: at the highest dose activity change, negative = inhibition, usual class: inhibitors. actives 0.28% (n = 200,000). AID 1379, 2008; further: on the % scale 0 is the no-effect control and ±100 the full control effect; nearly all actives have a fitted effect of over 60% in size
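Light output from Kinase-Glo luciferase with luciferin and 10 uM ATP in 50 mM imidazole pH 7.2, KCl, MgCl2, Tween 20, BSA; compound pin-delivered, 8-min ambient incubation, then luminescence read.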
FLuc modulator – qHTS profiling assay for firefly luciferase inhibitor/activator using purifed enzyme and Km concentrations of substrates (counterscreen for miR-21 project); purified FLuc, Km substrates, luminescence inhibition; Potency, µM (doses to about 57.5 µM), without a hit: at the top dose activity change, negative = inhibition, usual class: inhibitors; actives 6.9% (n = 360,000);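 further: plate controls were vehicle for no effect and reference inhibitor for full effect; nearly all actives have a fitted effect of over 55% in size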
Target sequence (P08659 whole entry, looked up): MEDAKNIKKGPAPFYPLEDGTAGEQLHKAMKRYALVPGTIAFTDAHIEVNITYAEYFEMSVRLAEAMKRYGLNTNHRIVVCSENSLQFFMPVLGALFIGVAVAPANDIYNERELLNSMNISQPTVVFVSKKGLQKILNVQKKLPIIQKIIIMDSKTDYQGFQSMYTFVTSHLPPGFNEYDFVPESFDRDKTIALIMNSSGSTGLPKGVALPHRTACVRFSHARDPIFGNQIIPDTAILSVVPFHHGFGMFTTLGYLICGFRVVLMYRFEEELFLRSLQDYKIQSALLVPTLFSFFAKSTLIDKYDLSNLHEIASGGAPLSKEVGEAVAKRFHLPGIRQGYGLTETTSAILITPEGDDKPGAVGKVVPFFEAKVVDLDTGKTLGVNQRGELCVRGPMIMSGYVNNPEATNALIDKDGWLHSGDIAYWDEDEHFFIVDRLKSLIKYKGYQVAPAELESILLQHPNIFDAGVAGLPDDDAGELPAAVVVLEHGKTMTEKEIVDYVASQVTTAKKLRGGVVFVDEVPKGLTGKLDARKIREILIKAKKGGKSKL
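Biochemical qHTS of compounds, final roughly 60 µM downward over six points, against 10 nM purified firefly luciferase using Km concentrations of substrates (10 uM D-luciferin, 10 uM ATP) in Tris acetate pH 7.5 buffer; luminescence output.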
Rab9 prom act – qHTS Assay for Rab9 Promoter Activators | Huh7 Rab9 promoter-luciferase reporter, luminescence, 24 h | Potency, µM (doses to about 9.22 µM), inactives show at the top dose activation, negative = inhibition, hits mostly activators | actives 2.8% (n = 320,000); further: % of control where 0% means no effect; nearly all actives have a fitted effect of over 60% in size
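Promoter activation is measured as luciferase luminescence in Huh7 cells stably transfected with a Rab9 promoter–luciferase construct, following 24 h compound exposure at 37 °C and 10 min reagent incubation at ambient temperature.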
ELG1 genotoxic – qHTS screen for small molecules that induce genotoxicity in human embryonic kidney (HEK293T) cells expressing luciferase-tagged ELG1. actives 1.3% (n = 330,000). AID 504466, 2011. HEK293T ELG1-luciferase reporter, luminescence, 16 h. Potency, µM (doses to about 46 µM), inactives show top-dose activity change, positive = activation, most hits filed as activators; further: % of control where 0% means no effect; nearly all actives have a fitted effect of over 60% in size
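Reporter readout depends on ELG1 protein level, which increases with genetic stress. After 16 hr compound exposure at 37 °C, luciferase activity was quantified using ONE-Glo.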
The depositor's hits bear a star. Most compounds without a hit are left out; they make up all but 7.4% or so of the library. The call rests on the fitted dose curve; in most records, active means well fitted curve in the direction sought with a large enough effect; inconclusive means small, poorly fitted or top-dose-only effect, or another doubt; inactive means no such curve, though single readings can be large; an effect the other way counts as inactive or inconclusive. Potency means the concentration at half of the fitted maximal effect.

`Cc1ccc(-c2cnc3cc(C)nn3c2)cc1` gave SMN2 splice enh 13µM*, NPC1 prom act 0.71µM*, KinaseGlo FLuc -27%, FLuc modulator 2.1µM*, Rab9 prom act 0.45µM* and ELG1 genotoxic -1%.
`CC(C)C(=O)Nc1ccccc1C(=O)OCC(=O)c1ccc2c(c1)OCCO2` gave SMN2 splice enh -18%, NPC1 prom act inconclusive, KinaseGlo FLuc 1%, FLuc modulator 1.3µM*, Rab9 prom act 2.8µM* and ELG1 genotoxic 0%.
Screening CCc1nnc(NC(=O)CCC(=O)Nc2ccccc2)s1 returned SMN2 splice enh 17%, NPC1 prom act -3%, KinaseGlo FLuc 3%, FLuc modulator -2%, Rab9 prom act -4% and ELG1 genotoxic 14%.
`COc1ccc(S(=O)(=O)NCCc2sc(-c3cccnc3)nc2C)cc1` gave FLuc modulator -6%.
Screening Cc1cc(C)c2c(CC(=O)N(Cc3ccccc3)C3CCS(=O)(=O)C3)coc2c1 (configuration not stated) returned SMN2 splice enh 2% and FLuc modulator 2%.
`Cc1cc(NC(=O)CSc2ccccn2)cc(NC(=O)CSc2ccccn2)c1` gave NPC1 prom act 0%, FLuc modulator 4%, Rab9 prom act 5% and ELG1 genotoxic -7%.
Cc1ccsc1C(=O)Nc1nc2ccccc2[nH]1 was read as NPC1 prom act 0.63µM*, FLuc modulator 1.7µM*, Rab9 prom act 0.35µM* and ELG1 genotoxic 1.2µM*.
`Nc1c(-c2ccccc2)cnn1-c1cccc(C(F)(F)F)c1` gave SMN2 splice enh 3.5µM*, NPC1 prom act inconclusive, KinaseGlo FLuc 0%, FLuc modulator 17µM*, Rab9 prom act 3.2µM* and ELG1 genotoxic 14%.
Screening CN(C)CCCCNC(=O)c1ccc(-n2c(=O)c(=O)[nH]c3ccccc32)cc1 returned KinaseGlo FLuc 0%.
Screening CCN(CC)c1ccc(/C=N/NC(=O)c2cnccn2)cc1 returned SMN2 splice enh 20µM*, NPC1 prom act -9%, KinaseGlo FLuc -4%, FLuc modulator 12µM*, Rab9 prom act inconclusive and ELG1 genotoxic 12µM*.
Cc1ccc2nc(-c3ccc(NC(=O)COc4ccccc4C(C)(C)C)cc3)sc2c1 was read as SMN2 splice enh inconclusive and FLuc modulator 9.5µM*.
`O=C(c1ccc(-c2ccc([N+](=O)[O-])cc2Cl)o1)N1CCOCC1` gave SMN2 splice enh inconclusive, NPC1 prom act 28%, KinaseGlo FLuc 0%, FLuc modulator 17µM*, Rab9 prom act inconclusive and ELG1 genotoxic inconclusive.
COc1ccc(/C=N/NC(=O)CSc2nnc(C)n2-c2ccccc2)c(OC)c1OC was read as SMN2 splice enh -6%, NPC1 prom act 1%, KinaseGlo FLuc 0%, FLuc modulator -1%, Rab9 prom act 1% and ELG1 genotoxic -5%.
`CCn1c(=O)n(-c2ccc(F)c(Cl)c2)c(=O)c2c3c(sc21)CN(C(C)=O)CC3` gave SMN2 splice enh -6% and FLuc modulator 3%.
`Cc1ccc(C(=O)N/N=C\c2c(C)nn(-c3ccccc3)c2Cl)cn1` gave SMN2 splice enh inconclusive, NPC1 prom act 3%, KinaseGlo FLuc inconclusive, FLuc modulator 11µM*, Rab9 prom act -4% and ELG1 genotoxic 6%.
For COCc1nc2oc3ccc(F)cc3c(=O)c2cc1C(=O)OC the results were NPC1 prom act 2.8µM*, FLuc modulator inconclusive, Rab9 prom act inconclusive and ELG1 genotoxic inconclusive.

Source: PubChem BioAssay
